PubChem BioAssay (NCATS)
Results filed as inconclusive are left out. The source made the active and inactive calls. Calls come from the whole dose curve; as a rule, active = well fitted inhibition curve with a large enough effect; inconclusive = small, poorly fitted or top-dose-only effect; inactive = flat fitted curve, though single readings scatter.

System: CP260
Assay: qHTS profiling for inhibitors of Plasmodium falciparum proliferation (AID 504749); note: nearly all actives have a fitted effect of over 60% in size;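 for activity, negative = inhibition: 0% = DMSO vehicle and full inhibition = artemisinin control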
Conditions: P. falciparum in erythrocytes, SYBR Green DNA, 72 h; series mostly up to 28.7 µM; activity, negative = inhibition: at the top concentration
How it was run: (§1)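 Three-day growth assay of blood-stage parasites in erythrocytes (0.3% parasitemia, 2.5% hematocrit) at 37 C, 5% CO2, quantified by SYBR Green DNA staining after overnight detergent lysis.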
Potency is the fitted concentration of half-maximal effect.

SMILES	activity, negative = inhibition	Potency
CC1=C(/C=C/C(C)=C/C=C/C(C)=C/C=C/C=C(C)/C=C/C=C(C)/C=C/C2=C(C)CCCC2(C)C)C(C)(C)CCC1	-1.63% (inactive)	
Cc1ccccc1OCC(O)CNCCOc1ccc(C(N)=O)cc1 (stereo not given)	3.43% (inactive)	
CCCCCCCC(=O)O	8.09% (inactive)	
CC1=CCC(C(C)(C)O)CC1 (stereo not given)	1.6% (inactive)	
CC(NNC(=O)c1ccccc1)c1ccccc1 (stereo not given)	7.29% (inactive)	
CCOc1ccc2c(c1)C(C)=CC(C)(C)N2	-1.87% (inactive)	
CO[C@H]1C[C@@H]2CC[C@@H](C)[C@@](O)(O2)C(=O)C(=O)N2CCCC[C@H]2C(=O)O[C@H]([C@H](C)C[C@@H]2CC[C@@H](OCCO)[C@H](OC)C2)CC(=O)[C@H](C)/C=C(\C)[C@@H](O)[C@@H](OC)C(=O)[C@H](C)C[C@H](C)/C=C/C=C/C=C/1C		2000 nM (active)
COC(=O)CCC(=O)CN	-4.5% (inactive)	
Cc1ccccc1	3.33% (inactive)	
CCCCC(C)(O)C/C=C/[C@H]1[C@H](O)CC(=O)[C@@H]1CCCCCCC(=O)OC (stereo not given in full)	7.03% (inactive)	
O=C(O)c1cc(O)c2c(c1)[O][Bi][O]2	3.7% (inactive)	

System: CP262
Assay: as above
Conditions: P. falciparum in erythrocytes, SYBR Green DNA, 72 h; series mostly up to 28.7 µM; activity, negative = inhibition: at the top concentration
How it was run: as §1

SMILES	activity, negative = inhibition	Potency
CCCCCCCC/C=C\CCCCCCCC(=O)O	-3.15% (inactive)	
COC(F)(F)C(Cl)Cl	-1.81% (inactive)	
Nc1ncnc2c1ncn2[C@@H]1O[C@H](COP(=O)(O)OP(=O)(O)OP(=O)(O)O)[C@@H](O)[C@H]1O	0% (inactive)	
Nc1c(N=Nc2ccc(-c3ccc(N=Nc4cc(S(=O)(=O)O)c5ccccc5c4N)cc3)cc2)cc(S(=O)(=O)O)c2ccccc12	0% (inactive)	
C#CCOc1ccc2c(C)cc(=O)oc2c1	0.774% (inactive)	
CC(O)CO (stereo not given)	3.52% (inactive)	
COc1ccc2c3c1O[C@H]1C[C@@H](O)C=C[C@@]31CCN(C)C2	5.7% (inactive)	
O=S(=O)(O)O	5.65% (inactive)	
CCCCCCCCCCCCCCCC(=O)OCC(COC(=O)CCCCCCCCCCCCCCC)OC(=O)CCCCCCCCCCCCCCC	-1.1% (inactive)	
O=C(O)CN(CCN(CC(=O)O)CC(=O)O)CC(=O)O	-6.8% (inactive)	
CCCCCCC(O)C/C=C/CCCCCCCC(=O)O (stereo not given)	0% (inactive)	
C=CCSSSCC=C	-1.36% (inactive)	
CCC(=O)NCCC1CCc2ccc3c(c21)CCO3 (stereo not given)	7.46% (inactive)	
C[C@@H]1CCC2[C@@H](C)[C@@H](O)O[C@@H]3O[C@@]4(C)CC[C@@H]1[C@@]23OO4 (stereo not given in full)		6 nM (active)
CCCCC/C=C\C/C=C\CCCCCCCC(=O)O	3.22% (inactive)	
CCCC(=O)O[C@]1(C(=O)CCl)[C@H](C)C[C@@H]2[C@H]3CCC4=CC(=O)C=C[C@]4(C)[C@@]3(F)C(=O)C[C@@]21C		1690 nM (active)
CCOc1ccc(N=Nc2ccc(N)cc2N)cc1	-3.29% (inactive)	
NC(=O)c1ncn(C2OC(CO)C(O)C2O)n1 (stereo not given)	1.58% (inactive)	
COCC(=O)Nc1cc(Sc2ccccc2)ccc1N=C(NC(=O)OC)NC(=O)OC	0% (inactive)	
CC1=C(/C=C/C(C)=C/C=C/C(C)=C/C=C/C=C(C)/C=C/C=C(C)/C=C/C2=C(C)CCCC2(C)C)C(C)(C)CCC1	4.53% (inactive)	
Cc1ccccc1OCC(O)CNCCOc1ccc(C(N)=O)cc1 (stereo not given)	3.03% (inactive)	
CCCCCCCC(=O)O	-1.04% (inactive)	
CC1=CCC(C(C)(C)O)CC1 (stereo not given)	-0.153% (inactive)	
CC(NNC(=O)c1ccccc1)c1ccccc1 (stereo not given)	7.94% (inactive)	
CCOc1ccc2c(c1)C(C)=CC(C)(C)N2	-5.71% (inactive)	
CO[C@H]1C[C@@H]2CC[C@@H](C)[C@@](O)(O2)C(=O)C(=O)N2CCCC[C@H]2C(=O)O[C@H]([C@H](C)C[C@@H]2CC[C@@H](OCCO)[C@H](OC)C2)CC(=O)[C@H](C)/C=C(\C)[C@@H](O)[C@@H](OC)C(=O)[C@H](C)C[C@H](C)/C=C/C=C/C=C/1C		3010 nM (active)
COC(=O)CCC(=O)CN	14.9% (inactive)	
Cc1ccccc1	0% (inactive)	
CCCCC(C)(O)C/C=C/[C@H]1[C@H](O)CC(=O)[C@@H]1CCCCCCC(=O)OC (stereo not given in full)	4.06% (inactive)	
O=C(O)c1cc(O)c2c(c1)[O][Bi][O]2	0% (inactive)	

System: CP265
Assay: as above
Conditions: P. falciparum in erythrocytes, SYBR Green DNA, 72 h; series mostly up to 28.7 µM; activity, negative = inhibition: at the top concentration
How it was run: as §1

SMILES	activity, negative = inhibition	Potency
CCCCCCCC/C=C\CCCCCCCC(=O)O	-6.62% (inactive)	
COC(F)(F)C(Cl)Cl	2.46% (inactive)	
Nc1ncnc2c1ncn2[C@@H]1O[C@H](COP(=O)(O)OP(=O)(O)OP(=O)(O)O)[C@@H](O)[C@H]1O	0.805% (inactive)	
Nc1c(N=Nc2ccc(-c3ccc(N=Nc4cc(S(=O)(=O)O)c5ccccc5c4N)cc3)cc2)cc(S(=O)(=O)O)c2ccccc12	0.448% (inactive)	
C#CCOc1ccc2c(C)cc(=O)oc2c1	0.711% (inactive)	
CC(O)CO (stereo not given)	-9.62% (inactive)	
COc1ccc2c3c1O[C@H]1C[C@@H](O)C=C[C@@]31CCN(C)C2	6.11% (inactive)	
O=S(=O)(O)O	-6.74% (inactive)	
CCCCCCCCCCCCCCCC(=O)OCC(COC(=O)CCCCCCCCCCCCCCC)OC(=O)CCCCCCCCCCCCCCC	0.0404% (inactive)	
O=C(O)CN(CCN(CC(=O)O)CC(=O)O)CC(=O)O	-4.78% (inactive)	
CCCCCCC(O)C/C=C/CCCCCCCC(=O)O (stereo not given)	4.35% (inactive)	
C=CCSSSCC=C	-6.73% (inactive)	
CCC(=O)NCCC1CCc2ccc3c(c21)CCO3 (stereo not given)	-0.913% (inactive)	
C[C@@H]1CCC2[C@@H](C)[C@@H](O)O[C@@H]3O[C@@]4(C)CC[C@@H]1[C@@]23OO4 (stereo not given in full)		0.9 nM (active)
CCCCC/C=C\C/C=C\CCCCCCCC(=O)O	6.22% (inactive)	
CCCC(=O)O[C@]1(C(=O)CCl)[C@H](C)C[C@@H]2[C@H]3CCC4=CC(=O)C=C[C@]4(C)[C@@]3(F)C(=O)C[C@@]21C		2820 nM (active)
CCOc1ccc(N=Nc2ccc(N)cc2N)cc1	-26.7% (inactive)	
NC(=O)c1ncn(C2OC(CO)C(O)C2O)n1 (stereo not given)	-11.4% (inactive)	
COCC(=O)Nc1cc(Sc2ccccc2)ccc1N=C(NC(=O)OC)NC(=O)OC	7.1% (inactive)	
CC1=C(/C=C/C(C)=C/C=C/C(C)=C/C=C/C=C(C)/C=C/C=C(C)/C=C/C2=C(C)CCCC2(C)C)C(C)(C)CCC1	-5.06% (inactive)	
Cc1ccccc1OCC(O)CNCCOc1ccc(C(N)=O)cc1 (stereo not given)	-0.0113% (inactive)	
CCCCCCCC(=O)O	2.45% (inactive)	
CC1=CCC(C(C)(C)O)CC1 (stereo not given)	0.16% (inactive)	
CC(NNC(=O)c1ccccc1)c1ccccc1 (stereo not given)	10.8% (inactive)	
CO[C@H]1C[C@@H]2CC[C@@H](C)[C@@](O)(O2)C(=O)C(=O)N2CCCC[C@H]2C(=O)O[C@H]([C@H](C)C[C@@H]2CC[C@@H](OCCO)[C@H](OC)C2)CC(=O)[C@H](C)/C=C(\C)[C@@H](O)[C@@H](OC)C(=O)[C@H](C)C[C@H](C)/C=C/C=C/C=C/1C		1120 nM (active)
COC(=O)CCC(=O)CN	0.0565% (inactive)	
Cc1ccccc1	5.55% (inactive)	
CCCCC(C)(O)C/C=C/[C@H]1[C@H](O)CC(=O)[C@@H]1CCCCCCC(=O)OC (stereo not given in full)	-1.51% (inactive)	
O=C(O)c1cc(O)c2c(c1)[O][Bi][O]2	8.69% (inactive)	
